According to PubChem BioAssay (NCATS):
Results filed as inconclusive are left out. Entries that show only a call come without a potency. Values without a mark were called inactive. Calls of active or inactive are those of the source. Calls come from the whole dose curve; as a rule, active = well fitted inhibition curve with a large enough effect; inconclusive = small, poorly fitted or top-dose-only effect; inactive = no such curve, though single readings can be large or run the other way.

What follows are molecules tested against Rap guanine nucleotide exchange factor 4 (Homo sapiens) (UniProt Q8WZA2) (assay: Confirmatory qHTS for antagonist of cAMP-regulated guanine nucleotide exchange factor 4 (EPAC2) (AID 1645885; note: nearly all actives have a fitted effect of over 25% in size; note: potency is the fitted concentration of half-maximal effect)). Conditions: EPAC2 Rap1B-BODIPY-GDP exchange fluorescence, biochemical; series mostly up to 12.7 µM.
Chain of Rap guanine nucleotide exchange factor 4 (Homo sapiens) (Q8WZA2 whole entry, looked up): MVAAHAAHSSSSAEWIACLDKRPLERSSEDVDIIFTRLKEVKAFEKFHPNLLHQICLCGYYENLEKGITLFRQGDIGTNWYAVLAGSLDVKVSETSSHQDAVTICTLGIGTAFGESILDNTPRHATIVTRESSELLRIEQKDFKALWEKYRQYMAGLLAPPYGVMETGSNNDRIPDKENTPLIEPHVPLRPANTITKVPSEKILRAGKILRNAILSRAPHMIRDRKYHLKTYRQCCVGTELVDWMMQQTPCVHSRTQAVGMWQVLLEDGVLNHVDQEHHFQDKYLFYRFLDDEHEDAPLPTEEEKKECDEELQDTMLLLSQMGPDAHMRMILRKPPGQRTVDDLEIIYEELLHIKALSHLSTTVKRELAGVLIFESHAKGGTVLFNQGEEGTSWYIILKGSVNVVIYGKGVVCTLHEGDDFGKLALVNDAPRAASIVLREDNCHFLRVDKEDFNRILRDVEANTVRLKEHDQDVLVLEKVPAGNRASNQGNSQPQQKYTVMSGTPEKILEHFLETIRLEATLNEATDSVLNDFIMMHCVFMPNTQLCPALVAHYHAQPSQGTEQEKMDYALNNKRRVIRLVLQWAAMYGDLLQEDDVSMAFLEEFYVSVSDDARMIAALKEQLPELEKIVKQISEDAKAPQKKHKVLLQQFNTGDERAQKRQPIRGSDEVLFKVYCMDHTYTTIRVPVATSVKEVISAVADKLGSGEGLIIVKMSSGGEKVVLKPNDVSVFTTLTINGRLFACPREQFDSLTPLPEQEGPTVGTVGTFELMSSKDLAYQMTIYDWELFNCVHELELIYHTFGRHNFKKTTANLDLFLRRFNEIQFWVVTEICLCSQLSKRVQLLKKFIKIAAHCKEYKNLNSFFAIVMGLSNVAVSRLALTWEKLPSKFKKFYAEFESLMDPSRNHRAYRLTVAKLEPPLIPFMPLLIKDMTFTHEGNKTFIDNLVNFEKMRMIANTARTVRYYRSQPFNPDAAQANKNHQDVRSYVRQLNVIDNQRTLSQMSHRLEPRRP

Q: Which Potency does the source give for Cc1ccc(-c2nc3ccc(C)cn3c2Cc2cccc(F)c2)cc1 here?
A: inactive

Q: Which Potency does the source give for Cc1ccccc1C1(O)c2ccccc2-c2ccccc21 here?
A: inactive

Q: Which Potency does the source give for COc1ccc(OC)c(NC(=O)CSc2ncnc3sc(C)cc23)c1 here?
A: inactive

Q: Which Potency does the source give for O=C(Nc1cccc(S(=O)(=O)NCc2ccco2)c1)c1cc(-c2ccccc2)nc2ccccc12 here?
A: inactive

Q: Cc1ccc2c(c1)-c1c(cnn1CC(=O)N1CCN(c3cccc(C(F)(F)F)c3)CC1)CO2 was tested. Which outcome did it give?
A: inactive [at 12.7 µM]

Q: Which Potency does the source give for COC(=O)c1ccc(OCC2c3cc(OC)c(OC)cc3CCN2C(=O)c2ccc(OC)cc2)cc1 (stereo not drawn) here?
A: inactive

Q: Nc1nc(CSc2ccc(Cl)cc2)nc(N2CCCCC2)n1 was tested. Which Potency did it give?
A: inactive

Q: For Cc1ccc(C)c(Oc2nc3c(c(=O)n(C)c(=O)n3C)n2Cc2ccccc2)c1, which Potency is on record?
A: inactive

Q: With C#Cc1ccc([C@H]2C=C(C(=O)NCc3ccccc3)O[C@@H](OCC)[C@@H]2CCCO)cc1 as the molecule, how does the Potency read?
A: 37.9 µM (active)

Q: How did the Potency turn out when O=c1[nH]c(Nc2ccc(F)cc2)cc2ccccc12 was run?
A: inactive

Q: With CCOc1cc2c(cc1/C=C/c1noc(C)c1[N+](=O)[O-])OC(C)C2 (stereo not drawn) as the molecule, how does the Potency read?
A: inactive

Q: With Cc1nc(N)sc1-c1csc(Nc2ncccn2)n1 as the molecule, how does the Potency read?
A: inactive

Q: For O=S(=O)(c1cccc2ccccc12)N1CCCCC1, which Potency is on record?
A: 21.3 µM (active)

Q: How did the Potency turn out when O=C(Cn1c(=O)c2ccccc2n(CC(=O)Nc2ccc(Cl)cc2)c1=O)NCCc1ccccc1 was run?
A: inactive

Q: Which Potency does the source give for Cc1nc2ccccc2c2oc(C(=O)Nc3ccc4c(c3)OCCO4)cc12 here?
A: inactive

Q: Which Potency does the source give for Cc1ccccc1OCC(=O)Nc1ccc(C(=O)OCc2cc(=O)n3c(C)csc3n2)cc1 here?
A: inactive

Q: With COc1ccccc1CN(C)C(=O)C(c1ccccc1)c1ccccc1 as the molecule, how does the Potency read?
A: inactive

Q: CCn1c(SCC(=O)c2ccc(O)c(O)c2)nnc1-c1ccccc1OC was tested. Which Potency did it give?
A: 9.53 µM (active)

Q: O=C(Nc1ccc(-c2cn3ccccc3n2)cc1)c1cccs1 was tested. Which Potency did it give?
A: inactive

Q: How did the Potency turn out when COc1ccc(-c2ccc(C(=O)NC(C)C)c3occc23)c(C)c1 was run?
A: inactive

Q: With CCOC(=O)Nc1cc2c(c(N)n1)N=C(c1ccccc1)CN2 as the molecule, how does the Potency read?
A: inactive

Q: How did the Potency turn out when COc1cccc2cc(/C(=N/O)c3ccccc3)oc12 was run?
A: inactive

Q: Cc1cccc(C)c1Nc1c(-c2ccc(Cl)s2)nc2ncccn12 was tested. Which Potency did it give?
A: inactive

What follows are molecules tested against Rap guanine nucleotide exchange factor 3 (Homo sapiens) (UniProt O95398) (assay: Counterscreen qHTS for antagonist of cAMP-regulated guanine nucleotide exchange factor 3 (EPAC1) (AID 1645888;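 note: fluorescence loss as bound BODIPY-GDP is released from Rap1B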)). Conditions: Rap1B-BODIPY-GDP nucleotide exchange, fluorescence; series mostly up to 154 µM.
Summary of the method: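 Measured: fluorescence of BODIPY-GDP bound to Rap1B, which falls as exchange proceeds. Conditions include 50 uM competing GDP, 5 and 30 min reads, and a later cAMP challenge for antagonist detection.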

Chain of Rap guanine nucleotide exchange factor 3 (Homo sapiens) (O95398 whole entry, looked up): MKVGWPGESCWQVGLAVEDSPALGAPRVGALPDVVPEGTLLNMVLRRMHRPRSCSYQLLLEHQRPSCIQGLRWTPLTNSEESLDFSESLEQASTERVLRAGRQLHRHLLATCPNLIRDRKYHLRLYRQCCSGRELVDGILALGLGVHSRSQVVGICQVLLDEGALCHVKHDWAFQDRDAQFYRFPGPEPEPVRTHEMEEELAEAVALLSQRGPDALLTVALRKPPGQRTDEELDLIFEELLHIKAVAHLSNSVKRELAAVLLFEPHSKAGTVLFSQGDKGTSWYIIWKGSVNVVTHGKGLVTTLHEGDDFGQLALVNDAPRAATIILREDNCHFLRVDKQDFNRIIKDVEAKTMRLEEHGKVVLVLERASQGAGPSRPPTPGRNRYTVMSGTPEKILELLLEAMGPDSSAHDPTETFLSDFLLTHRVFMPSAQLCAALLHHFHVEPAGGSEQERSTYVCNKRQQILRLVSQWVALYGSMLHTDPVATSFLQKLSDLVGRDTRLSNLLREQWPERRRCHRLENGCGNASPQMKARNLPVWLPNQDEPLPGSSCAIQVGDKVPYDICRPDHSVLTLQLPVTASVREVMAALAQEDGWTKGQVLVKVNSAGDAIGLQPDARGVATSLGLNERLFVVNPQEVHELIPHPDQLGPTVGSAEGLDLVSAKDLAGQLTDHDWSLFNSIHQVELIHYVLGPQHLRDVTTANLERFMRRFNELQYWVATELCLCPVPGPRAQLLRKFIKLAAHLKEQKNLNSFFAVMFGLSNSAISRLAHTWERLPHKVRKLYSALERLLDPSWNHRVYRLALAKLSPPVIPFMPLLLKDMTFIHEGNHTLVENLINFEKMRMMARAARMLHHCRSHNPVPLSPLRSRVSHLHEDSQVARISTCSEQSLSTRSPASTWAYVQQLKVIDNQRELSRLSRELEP

Q: CC(=O)Nc1ccc(Nc2nnc(-c3ccc(O)cc3)c3ccccc23)cc1 was tested. Which Potency did it give?
A: inactive

Q: With O=[N+]([O-])c1cccc(S(=O)(=O)Nc2cccc(-c3ccc(N4CCCC4)nn3)c2)c1 as the molecule, how does the Potency read?
A: inactive

Q: With Cc1nn(-c2ccccc2)c2nc(N)c(C#N)c(-c3ccc(O)c(O)c3)c12 as the molecule, how does the Potency read?
A: inactive

Q: For Cc1ccc2c(c1)N(Cc1cccc(Cl)c1)C(=O)c1cccnc1O2, which Potency is on record?
A: inactive

Q: For Cc1cc(C)c2c(CN3CCCC3)cc(=O)oc2c1, which Potency is on record?
A: inactive

Q: With CCCCCCn1c(=O)[nH]c2nc3cc(N)c(C)cc3nc2c1=O as the molecule, how does the Potency read?
A: inactive

Q: With COc1ccc(/C=C2\SC(=S)N(CCC(=O)N3CCCCC3CCO)C2=O)cc1 (stereo not drawn) as the molecule, how does the Potency read?
A: inactive

Q: With O=C(c1ccccc1Cc1ccccc1)N1CCN(S(=O)(=O)c2ccccc2Br)CC1 as the molecule, how does the Potency read?
A: inactive

Q: Clc1ccc(OCCn2c(-c3ccco3)nc3ccccc32)cc1 was tested. Which Potency did it give?
A: inactive

Q: Cc1cc2ccccn2c1C(=O)c1ccc(Cl)c([N+](=O)[O-])c1 was tested. Which Potency did it give?
A: inactive

Q: Which Potency does the source give for COc1ccc(CNc2ncnc3onc(-c4ccc(F)cc4)c23)cc1 here?
A: inactive

Q: With N#C/C(=C\c1ccc(-c2ccccc2C(=O)O)o1)c1nc2ccccc2[nH]1 as the molecule, how does the Potency read?
A: inactive

Q: How did the Potency turn out when Cc1csc2nc(-c3cccc(NC(=O)c4cccc(F)c4)c3)cn12 was run?
A: inactive

Q: COc1ccc(Cl)cc1C1CC(=O)Nc2cc3c(cc21)OCCO3 (stereo not drawn) was tested. Which Potency did it give?
A: inactive

Q: How did the Potency turn out when Cc1nc2c(C(=O)NCc3ccccc3Cl)c[nH]n2c(=O)c1Cc1cccc(Cl)c1 was run?
A: inactive

Q: CCOc1ccccc1C(=O)N1CCc2cc(OC)c(OC)cc2C1COc1ccc(OC)cc1 (stereo not drawn) was tested. Which Potency did it give?
A: inactive

Q: For COc1ccc(C(=O)NCCn2cc(SCc3cccc(F)c3)c3ccccc32)cc1OC, which Potency is on record?
A: inactive

Q: Which Potency does the source give for Cc1ccc(-c2nc3ccc(C)cn3c2Cc2cccc(F)c2)cc1 here?
A: inactive

Q: How did the Potency turn out when Cc1ccccc1C1(O)c2ccccc2-c2ccccc21 was run?
A: inactive

Q: How did the Potency turn out when COc1ccc(OC)c(NC(=O)CSc2ncnc3sc(C)cc23)c1 was run?
A: inactive

Q: With O=C(Nc1cccc(S(=O)(=O)NCc2ccco2)c1)c1cc(-c2ccccc2)nc2ccccc12 as the molecule, how does the Potency read?
A: inactive

Q: Cc1ccc2c(c1)-c1c(cnn1CC(=O)N1CCN(c3cccc(C(F)(F)F)c3)CC1)CO2 was tested. Which Potency did it give?
A: inactive

Q: COC(=O)c1ccc(OCC2c3cc(OC)c(OC)cc3CCN2C(=O)c2ccc(OC)cc2)cc1 (stereo not drawn) was tested. Which Potency did it give?
A: inactive

Q: With Nc1nc(CSc2ccc(Cl)cc2)nc(N2CCCCC2)n1 as the molecule, how does the Potency read?
A: inactive

Q: How did the Potency turn out when Cc1ccc(C)c(Oc2nc3c(c(=O)n(C)c(=O)n3C)n2Cc2ccccc2)c1 was run?
A: inactive

Q: Which Potency does the source give for C#Cc1ccc([C@H]2C=C(C(=O)NCc3ccccc3)O[C@@H](OCC)[C@@H]2CCCO)cc1 here?
A: inactive

Q: How did the Potency turn out when O=c1[nH]c(Nc2ccc(F)cc2)cc2ccccc12 was run?
A: inactive

Q: For CCOc1cc2c(cc1/C=C/c1noc(C)c1[N+](=O)[O-])OC(C)C2 (stereo not drawn), which activity change, negative = inhibition is on record?
A: -13.8% [at 30.8 µM]

Q: For Cc1nc(N)sc1-c1csc(Nc2ncccn2)n1, which Potency is on record?
A: inactive

Q: With O=S(=O)(c1cccc2ccccc12)N1CCCCC1 as the molecule, how does the Potency read?
A: inactive

Q: With O=C(Cn1c(=O)c2ccccc2n(CC(=O)Nc2ccc(Cl)cc2)c1=O)NCCc1ccccc1 as the molecule, how does the Potency read?
A: inactive

Q: How did the Potency turn out when Cc1nc2ccccc2c2oc(C(=O)Nc3ccc4c(c3)OCCO4)cc12 was run?
A: inactive

Q: Which Potency does the source give for Cc1ccccc1OCC(=O)Nc1ccc(C(=O)OCc2cc(=O)n3c(C)csc3n2)cc1 here?
A: inactive

Q: For COc1ccccc1CN(C)C(=O)C(c1ccccc1)c1ccccc1, which Potency is on record?
A: inactive

Q: Which Potency does the source give for CCn1c(SCC(=O)c2ccc(O)c(O)c2)nnc1-c1ccccc1OC here?
A: inactive

Q: With O=C(Nc1ccc(-c2cn3ccccc3n2)cc1)c1cccs1 as the molecule, how does the Potency read?
A: inactive

Q: With COc1ccc(-c2ccc(C(=O)NC(C)C)c3occc23)c(C)c1 as the molecule, how does the Potency read?
A: inactive

Q: With CCOC(=O)Nc1cc2c(c(N)n1)N=C(c1ccccc1)CN2 as the molecule, how does the Potency read?
A: inactive

Q: For COc1cccc2cc(/C(=N/O)c3ccccc3)oc12, which Potency is on record?
A: inactive

Q: Cc1cccc(C)c1Nc1c(-c2ccc(Cl)s2)nc2ncccn12 was tested. Which Potency did it give?
A: inactive
